Measurements reported in PubChem BioAssay (Tox21).
Results filed as inconclusive are left out. Calls of active or inactive are those of the source. Unless noted, calls come from the whole dose curve; as a rule, active = well fitted curve in the direction sought with a large enough effect in the repeat runs; inconclusive = weak or mixed curves; inactive = no such curve, though single readings can be large; an effect the other way counts as inactive or inconclusive.

How the values were obtained:
[1] = qHTS RealTime-Glo MT Cell Viability Assay in HepG2 cells - 32 hour (AID 1224877); note: nearly all actives have a fitted effect of over 55% in size
How it was run: (§1)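 HepG2 cells (600/well) were dispensed with RealTime-Glo reagents, incubated 5 h at 37 °C, then treated with compounds in DMSO for up to 40 h. Nonlytic NanoLuc luminescence reflecting viable cells was read at each stated time point.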

[2] = A CellTox Green Cytotoxicity Assay to monitor cytotoxicity in HepG2 cells - 24 hour (AID 1224878); note: nearly all actives have a fitted effect of over 45% in size
How it was run: (§2)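 Read-out is fluorescence of a cyanine dye excluded from live cells that stains DNA of dead HepG2 cells, with signal proportional to cytotoxicity. Plates were read at 0, 8, 16, 24, 32 and 40 h after compound addition.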

[3] = qHTS RealTime-Glo MT Cell Viability Assay in HEK293 cells - 0 hour (AID 1224880); note: top concentration of the series differs between compounds; nearly all actives have a fitted effect of over 45% in size
How it was run: (§3)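 Cells were seeded together with NanoLuc luciferase and a prosubstrate that viable cells reduce to a luciferase substrate. After a 5 h incubation at 37 C/5% CO2, compounds were added and luminescence was measured repeatedly during 40 h of treatment.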

[4] = A CellTox Green Cytotoxicity Assay to monitor cytotoxicity in HEK293 cells - 32 hour (AID 1224881); note: nearly all actives have a fitted effect of over 40% in size
How it was run: (§4)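 Nonlytic real-time cytotoxicity: HEK293 + CellTox Green reagent plated, 5 h preincubation, pintool compound addition (23 nL in DMSO), 37 C for 40 h, fluorescence measured at successive time points.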

[5] = A CellTox Green Cytotoxicity Assay to monitor cytotoxicity in HepG2 cells - 0 hour (AID 1224882); note: nearly all actives have a fitted effect of over 35% in size
How it was run: as §2

[6] = A CellTox Green Cytotoxicity Assay to monitor cytotoxicity in HepG2 cells - 32 hour (AID 1224883); note: nearly all actives have a fitted effect of over 50% in size
How it was run: as §2

[7] = A CellTox Green Cytotoxicity Assay to monitor cytotoxicity in HEK293 cells - 8 hour (AID 1224884); note: nearly all actives have a fitted effect of over 35% in size
How it was run: as §4

[8] = qHTS RealTime-Glo MT Cell Viability Assay in HepG2 cells - 16 hour (AID 1224885); note: nearly all actives have a fitted effect of over 50% in size
How it was run: as §1

[9] = qHTS RealTime-Glo MT Cell Viability Assay in HEK293 cells - 24 hour (AID 1224886); note: top concentration of the series differs between compounds; nearly all actives have a fitted effect of over 50% in size
How it was run: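 HEK293 cells seeded with NanoLuc/prosubstrate reagent, rested 5 h at 37 C, then dosed and kept at 37 C up to 40 h. Nonlytic real-time luminescence from viable cells read at 0, 8, 16, 24, 32 and 40 h.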

[10] = qHTS RealTime-Glo MT Cell Viability Assay in HEK293 cells - 8 hour (AID 1224887); note: top concentration of the series differs between compounds; nearly all actives have a fitted effect of over 50% in size
How it was run: as §3

[11] = A CellTox Green Cytotoxicity Assay to monitor cytotoxicity in HEK293 cells - 16 hour (AID 1224888); note: nearly all actives have a fitted effect of over 35% in size
How it was run: as §4

[12] = qHTS RealTime-Glo MT Cell Viability Assay in HepG2 cells - 0 hour (AID 1224889); note: nearly all actives have a fitted effect of over 50% in size
How it was run: as §1

[13] = A CellTox Green Cytotoxicity Assay to monitor cytotoxicity in HepG2 cells - 8 hour (AID 1224890); note: nearly all actives have a fitted effect of over 45% in size
How it was run: as §2

[14] = qHTS assay to identify small molecule antagonists of the estrogen receptor alpha (ER-alpha) signaling pathway using the BG1 cell line in the presence of 0.1 nM 17-beta-estradiol - cell viability counter screen (AID 1259241); note: nearly all actives have a fitted effect of over 40% in size
How it was run: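 Estradiol-stimulated (0.1 nM) VM7Luc4E2 cells exposed to compounds 22 hr; viability measured by fluorescence of cleaved CellTiter-Fluor substrate after 30 min.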

[15] = qHTS assay to identify small molecule antagonists of the androgen receptor (AR) signaling pathway using the MDA cell line in the presence of 0.5 nM R1881 - cell viability counter screen (AID 1259242); note: nearly all actives have a fitted effect of over 45% in size
How it was run: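 Counter screen for cytotoxicity run in the same wells as the AR antagonist reporter screen: MDA-kb2 cells were treated 16 hr with test compounds and 0.5 nM R1881, then live-cell protease activity was measured by fluorescence.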

[16] = target: Androgen receptor (Homo sapiens) (UniProt P10275); assay: qHTS assay to identify small molecule antagonists of the androgen receptor (AR) signaling pathway using the MDA cell line in the presence of 0.5 nM R1881 (AID 1259243); note: nearly all actives have a fitted effect of over 50% in size
How it was run: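 Luciferase luminescence is the read-out: compounds are tested for suppressing 0.5 nM R1881-driven MMTV reporter activity in MDA-kb2 cells after 16 hr at 37C.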

[17] = qHTS assay to identify small molecule phospholipidosis (PLD) inducers (AID 1259344; active = well fitted curve in the direction sought with a large enough effect; an effect the other way counts as inactive or inconclusive)
How it was run: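 HepG2 cells on collagen I, attached 4 h at 37 C, were co-treated with compound and LipidTOX Red dye for 24 h at 37 C, then fixed with paraformaldehyde plus Hoechst 33342 and imaged by high-content microscopy for phospholipid accumulation.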

[18] = qHTS assay to identify small molecule HDAC inhibitors (AID 1259364)
How it was run: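 Luminescence from a cell-permeant luminogenic class I/II HDAC substrate reports endogenous deacetylase activity in intact HCT-116 cells treated with compounds for 2 h.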

[19] = target: Estrogen receptor (Homo sapiens) (UniProt P03372); assay: qHTS assay to identify small molecule antagonists of the estrogen receptor alpha (ER-alpha) signaling pathway using the BG1 cell line in the presence of 0.1 nM 17-beta-estradiol (AID 1259244); note: nearly all actives have a fitted effect of over 50% in size
How it was run: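 Cells: VM7Luc4E2, endogenous ER-alpha, 4x ERE-luc stable. Pre-culture 5 d, phenol red-free, charcoal-stripped FBS. Plated 24 h, compound + E2 0.1 nM final, 22 h 37C/5% CO2. Readout ONE-Glo luminescence.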

[20] = A CellTox Green Cytotoxicity Assay to monitor cytotoxicity in HepG2 cells - 40 hour (AID 1224879); note: nearly all actives have a fitted effect of over 40% in size
How it was run: as §2
% is set by controls: 0 for no effect and ±100 for the full control effect.

Estrogen receptor (Homo sapiens), sequence (P03372 whole entry, looked up): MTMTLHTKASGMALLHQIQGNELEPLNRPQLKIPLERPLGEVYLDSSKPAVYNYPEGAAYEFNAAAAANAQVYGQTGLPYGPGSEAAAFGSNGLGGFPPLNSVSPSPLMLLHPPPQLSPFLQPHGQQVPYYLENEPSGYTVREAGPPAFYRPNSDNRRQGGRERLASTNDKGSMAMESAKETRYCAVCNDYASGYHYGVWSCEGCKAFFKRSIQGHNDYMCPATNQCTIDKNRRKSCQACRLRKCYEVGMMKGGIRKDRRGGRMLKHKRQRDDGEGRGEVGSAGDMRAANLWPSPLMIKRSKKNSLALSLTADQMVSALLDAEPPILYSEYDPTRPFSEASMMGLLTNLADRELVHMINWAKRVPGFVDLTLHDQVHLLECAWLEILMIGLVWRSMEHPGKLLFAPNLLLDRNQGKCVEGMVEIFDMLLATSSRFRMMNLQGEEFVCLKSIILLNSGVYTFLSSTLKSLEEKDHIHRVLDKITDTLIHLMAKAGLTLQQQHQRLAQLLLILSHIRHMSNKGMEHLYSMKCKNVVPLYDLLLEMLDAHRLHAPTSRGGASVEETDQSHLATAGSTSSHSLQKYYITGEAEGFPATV
Androgen receptor (Homo sapiens), sequence (P10275 whole entry, looked up): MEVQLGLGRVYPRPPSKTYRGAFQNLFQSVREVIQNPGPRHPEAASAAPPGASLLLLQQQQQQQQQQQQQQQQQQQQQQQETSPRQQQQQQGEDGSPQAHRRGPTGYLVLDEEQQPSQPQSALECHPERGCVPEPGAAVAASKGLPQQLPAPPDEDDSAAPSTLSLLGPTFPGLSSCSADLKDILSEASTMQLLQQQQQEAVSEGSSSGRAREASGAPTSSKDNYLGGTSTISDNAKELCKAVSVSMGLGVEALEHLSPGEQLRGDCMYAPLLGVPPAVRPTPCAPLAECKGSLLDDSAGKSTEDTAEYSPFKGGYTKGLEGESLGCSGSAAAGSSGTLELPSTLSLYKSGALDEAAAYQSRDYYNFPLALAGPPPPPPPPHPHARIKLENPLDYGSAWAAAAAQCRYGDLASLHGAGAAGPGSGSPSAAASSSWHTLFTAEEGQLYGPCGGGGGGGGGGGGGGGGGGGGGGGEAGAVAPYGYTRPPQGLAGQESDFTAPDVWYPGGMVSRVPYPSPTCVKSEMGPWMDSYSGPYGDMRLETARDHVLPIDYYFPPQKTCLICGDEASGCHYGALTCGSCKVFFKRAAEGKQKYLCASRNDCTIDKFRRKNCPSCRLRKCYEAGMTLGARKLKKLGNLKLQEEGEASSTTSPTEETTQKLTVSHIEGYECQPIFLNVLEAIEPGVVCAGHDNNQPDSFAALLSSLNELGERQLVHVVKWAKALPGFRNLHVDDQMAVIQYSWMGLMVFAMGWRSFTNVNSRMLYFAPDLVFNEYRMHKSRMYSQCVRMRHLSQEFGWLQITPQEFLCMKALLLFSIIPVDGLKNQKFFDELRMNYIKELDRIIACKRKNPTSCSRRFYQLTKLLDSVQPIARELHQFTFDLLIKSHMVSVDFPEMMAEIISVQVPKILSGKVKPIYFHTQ

CC(=O)O[C@@H]1CC2CCC1(C)C2(C)C (stereo partly drawn)
inactive: outcome [1] | Potency [2] | Potency [3] | Potency [4] | Potency [5] | Potency [6] | Potency [7] | outcome [8] | Potency [9] | Potency [10] | Potency [11] | Potency [12] | Potency [13] | outcome [14] | outcome [15] | Potency [16] | outcome [17] | Potency [18]

C=Cc1ccc(C(C)(C)C)cc1
inactive: outcome [1] | Potency [2] | Potency [3] | Potency [4] | Potency [5] | Potency [6] | outcome [8] | Potency [9] | Potency [10] | Potency [11] | Potency [12] | Potency [13] | outcome [14] | outcome [15] | Potency [18]

OC1(c2ccc(Cl)cc2)CCNCC1
inactive: outcome [1] | Potency [2] | Potency [3] | Potency [4] | Potency [5] | Potency [6] | Potency [7] | outcome [8] | Potency [9] | Potency [10] | Potency [12] | Potency [13] | outcome [14] | outcome [15] | outcome [19] | Potency [18]

CCCCOC(=O)C(C)O (stereo not drawn)
inactive: outcome [1] | Potency [2] | Potency [3] | Potency [4] | Potency [5] | Potency [6] | Potency [7] | outcome [8] | Potency [9] | Potency [10] | Potency [11] | Potency [12] | Potency [13] | outcome [14] | outcome [15] | outcome [19] | Potency [18]

OCC(O)CN1CCN(c2ccccc2)CC1 (stereo not drawn)
inactive: outcome [1] | Potency [2] | Potency [3] | Potency [4] | Potency [5] | Potency [6] | Potency [7] | outcome [8] | Potency [9] | Potency [10] | Potency [11] | Potency [12] | Potency [13] | outcome [14] | outcome [15] | outcome [17]

CC(C)C1OCCN1CCOC(=O)NCCCCCCNC(=O)OCCN1CCOC1C(C)C (stereo not drawn)
inactive: outcome [1] | Potency [20] | Potency [3] | Potency [4] | Potency [5] | Potency [6] | Potency [7] | outcome [8] | Potency [9] | Potency [10] | Potency [11] | Potency [12] | Potency [13] | outcome [14] | outcome [15] | Potency [16] | outcome [19] | Potency [18]

CC1(C)CC(OC(=O)CCCCCCCCC(=O)OC2CC(C)(C)NC(C)(C)C2)CC(C)(C)N1
inactive: activity change, negative = cytotoxic [1] 3.56% [at 15.8 µM] | cytotoxicity increase [20] -12% [at 15.8 µM] | activity change, negative = cytotoxicity [3] 17.6% [at 15.8 µM] | cytotoxicity increase [4] -5.67% [at 15.8 µM] | cytotoxicity [5] -7.52% [at 15.8 µM] | cytotoxicity increase [6] -10.5% [at 15.8 µM] | cytotoxicity increase [7] -2.02% [at 15.8 µM] | activity change, negative = cytotoxic [8] -0.753% [at 15.8 µM] | activity change, negative = cytotoxicity [9] 13.9% [at 15.8 µM] | activity change, negative = cytotoxicity [10] 1.91% [at 15.8 µM] | activity change, negative = cytotoxicity [12] 5.75% [at 15.8 µM] | cytotoxicity increase [13] -0.141% [at 15.8 µM] | activity change, negative = cytotoxicity [14] -0.502% [at 19 µM] | viability change, negative = cytotoxic [15] 0.781% [at 19 µM] | activity change, negative = inhibition [19] -2.8% [at 19 µM] | activity change, negative = inhibition [18] 6.2% [at 19 µM]

C/C(CC(C)C)=N\O
inactive: outcome [1] | Potency [20] | Potency [3] | Potency [4] | Potency [5] | Potency [6] | Potency [7] | outcome [8] | Potency [9] | Potency [10] | Potency [11] | Potency [12] | Potency [13] | outcome [14] | outcome [15] | outcome [19] | Potency [18]
